Bioassay records deposited in PubChem by National Center for Advancing Translational Sciences (NCATS).
Tau fibril ThT: blocks human tau fibril formation measured by thioflavin T. recombinant tau K18 P301L, heparin-induced fibrillization, ThT fluorescence. Potency, µM (highest dose often 57.4 µM), hits mostly inhibitors. 270,000 tested, 2.1% active; note: nearly all actives have a fitted effect of over 55% in size
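K18 P301L tau (15 uM + 0.24 uM Alexa 594-tagged), heparin 20 uM, NaOAc pH 7, 6 h 37 C; ThT 30 uM, 1 h RT, ex 450/em 510 nm.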
VP16 counter: counter-screen for ROR gamma inhibitors: Gal4-VP16 reporter | Drosophila S2 Gal4-VP16 UAS-luciferase, luminescence, 20 h | Potency, µM (titrated, usually from 53.6 µM), most hits filed as inhibitors | 310,000 tested, 3.5% active;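 note: Gal4-VP16 expression switched on by copper sulfate through the metallothionein promoter; nearly all actives have a fitted effect of over 50% in size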
RORgamma inh: ROR gamma (mouse) transcription inhibition | P51450 | Drosophila S2 Gal4-RORgamma UAS-luciferase reporter, 20 h | Potency, µM (series often up to 53.6 µM), hits mostly inhibitors | 310,000 tested, 5.4% active; note: nearly all actives have a fitted effect of over 60% in size
Target sequence (P51450 whole entry, looked up, the tested form may be a part): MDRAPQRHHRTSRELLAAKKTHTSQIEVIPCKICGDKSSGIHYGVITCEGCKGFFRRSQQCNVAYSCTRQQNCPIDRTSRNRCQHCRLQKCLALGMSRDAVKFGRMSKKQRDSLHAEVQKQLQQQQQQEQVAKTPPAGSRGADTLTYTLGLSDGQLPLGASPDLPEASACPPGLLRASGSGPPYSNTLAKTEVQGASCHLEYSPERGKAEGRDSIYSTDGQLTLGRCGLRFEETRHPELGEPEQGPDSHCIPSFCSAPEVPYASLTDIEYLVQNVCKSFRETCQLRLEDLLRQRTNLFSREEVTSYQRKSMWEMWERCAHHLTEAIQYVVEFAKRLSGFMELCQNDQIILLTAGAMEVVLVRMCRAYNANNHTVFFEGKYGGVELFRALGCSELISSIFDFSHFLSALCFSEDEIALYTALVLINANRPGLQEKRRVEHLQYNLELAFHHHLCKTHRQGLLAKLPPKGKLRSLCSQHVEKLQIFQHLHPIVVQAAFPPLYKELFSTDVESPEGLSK
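Stably transfected Drosophila Schneider cells are the test system, with ROR gamma fused to Gal4 and luciferase under UAS control; luminescence is read after 20 hr of 700 uM copper sulfate induction at ambient temperature.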
Tau fluor cs: counter-screen for tau fibril formation inhibitors; tau K18 P301L (four-repeat tau fragment) Alexa594 fluorescence, heparin fibrillization; Potency, µM (doses to about 57.7 µM); 280,000 tested, 0.93% active; AID 1463; note: nearly all actives have a fitted effect of over 55% in size
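Human K18 P301L tau (15 uM unlabeled plus 0.24 uM Alexa 594-labeled, final) in 100 mM sodium acetate pH 7 was mixed with compound and 20 uM heparin and incubated 6 hr at 37 C.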
Tau fibril FP: blocks human tau fibril formation measured by polarization; P10636; K18 P301L tau heparin fibrillization, Alexa594 FP, 6 h; Potency, µM (titrated, usually from 57.7 µM), most hits filed as inhibitors; 280,000 tested, 0.39% active; note: nearly all actives have a fitted effect of over 55% in size
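Read-out: fluorescence polarization of Alexa 594-labeled tau (0.24 uM), 555 nm excitation, 632 nm emission. Mixtures held 15 uM unlabeled K18 P301L, compound and 20 uM heparin, pH 7 acetate buffer, incubated 6 hr at 37 C.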
Of the large screens only hits and unclear results are named; the others gave an inactive call. An excerpt weighted towards active compounds, which were near 7.3% of everything screened. Calls come from the whole dose curve; as a rule, active = well fitted curve in the direction sought with a large enough effect; inconclusive = small, poorly fitted or top-dose-only effect, or another doubt; inactive = no such curve, though single readings can be large; an effect the other way counts as inactive or inconclusive.

CCOc1cc2[nH]c(=S)n(CC3CCCO3)c(=O)c2cc1OCC (configuration not stated)	VP16 counter inconclusive, RORgamma inh 11.2µM
CCOc1ccccc1N1CC(C(=O)N(C)Cc2cccnc2)CC1=O (configuration not stated)	none (no result: Tau fibril ThT, Tau fluor cs, Tau fibril FP)
CCOC(=O)c1c(C)[nH]c(C)c1S(=O)(=O)NCC(=O)Nc1ccc(CC)cc1	none (no result: VP16 counter, RORgamma inh)
CCOC(=O)C1=C(COC(=O)c2cccc(Cl)c2)NC(=O)NC1C (configuration not stated)	none (no result: Tau fibril ThT, Tau fluor cs, Tau fibril FP)
COC(=O)C(CC(=O)c1ccc(C)cc1)n1nc(C)cc1C (configuration not stated)	none (no result: Tau fibril ThT, Tau fluor cs, Tau fibril FP)
CC(/C=N/n1c(-c2cccnc2)n[nH]c1=S)=C\c1ccccc1	Tau fibril ThT inconclusive, VP16 counter inconclusive, RORgamma inh inconclusive
CCNC(=S)N/N=C/c1cc(Br)cc(Br)c1OC	VP16 counter 2.5µM, RORgamma inh 1.1µM
Cc1ccc(NC(=S)NNC(=O)c2c(Cl)c(C)nn2C)cc1	Tau fibril ThT inconclusive, VP16 counter inconclusive, RORgamma inh 4µM
O=C(O)c1nccnc1C(=O)Nc1ccccc1-c1ccccc1	none (no result: Tau fibril ThT)
CN(C)c1cccc(-c2nnc(SCCCC#N)o2)c1	VP16 counter inconclusive, RORgamma inh 11.2µM
O=C1OC(c2ccc(Cl)cc2)=C/C1=C/c1cccnc1	none (no result: Tau fibril ThT, Tau fluor cs, Tau fibril FP)
O=C(Nc1c[nH]c(=O)[nH]c1=O)c1cc([N+](=O)[O-])cc([N+](=O)[O-])c1	none (no result: Tau fibril ThT, Tau fluor cs, Tau fibril FP)
CCOC(=O)c1c(Nc2ccc(OC)cc2)nnc(-c2ccccc2)c1-c1ccccc1	Tau fibril ThT inconclusive (no result: VP16 counter, RORgamma inh)
Nc1ccccc1N=Cc1ccc(-c2cccc(Cl)c2)o1	Tau fibril ThT inconclusive, VP16 counter 12.6µM, RORgamma inh inconclusive, Tau fluor cs inconclusive
Cc1ccc(CNc2ccc3c(c2)ncn3C)cc1	none
C/C(=N\NC(=S)NCc1ccccc1)c1ccc2ccccc2c1OC(F)F	VP16 counter 2.2µM, RORgamma inh 2.2µM
CCOC(=O)c1ccc(NC(=S)N2CCSC2c2ccc(Cl)cc2)cc1 (configuration not stated)	VP16 counter inconclusive, RORgamma inh 14.1µM, Tau fluor cs inconclusive, Tau fibril FP inconclusive
CC(=O)/C(=N\Nc1cccc(Cl)c1)Sc1nnc(-c2ccccc2)n1-c1ccccc1	VP16 counter 11.2µM, RORgamma inh 10µM
CC(/C=N/n1c(-c2ccc(C)cc2)n[nH]c1=S)=C\c1ccco1	VP16 counter 2.82µM, RORgamma inh 2.82µM
CCC(C)C(N)C(=O)O (configuration not stated)	none (no result: Tau fibril ThT, Tau fluor cs, Tau fibril FP)
CNC(=S)N1N=C(c2ccc(C)cc2)CC1c1ccc(Cl)cc1 (configuration not stated)	RORgamma inh 12.6µM
COc1cccc(CC(=O)N2CCc3nc(-c4ccccc4)c4c(c3C2)CO[C@@H](C)C4)c1	none (no result: VP16 counter, RORgamma inh)
CC(/C=C/c1ccccc1)=N\NC(=O)c1ccncc1	VP16 counter 11µM, RORgamma inh 7.1µM
Cc1cccc(C)c1N/C=C/c1onc(C)c1[N+](=O)[O-]	none
Cn1cccc1/C=N/NC(=O)Cn1cnc2ccccc21	VP16 counter inconclusive, RORgamma inh 8.91µM
O=C(/C=C/c1ccccc1)NC(=S)NNC(=O)Cc1cccs1	Tau fibril ThT inconclusive, VP16 counter 5µM, RORgamma inh 2.5µM
Cc1c(C(=O)N(CCc2ccccc2)Cc2ccccc2)cccc1[N+](=O)[O-]	none (no result: Tau fibril ThT, Tau fluor cs, Tau fibril FP)
Nc1sc2c(c1C(=O)NC1CCS(=O)(=O)C1)CCCC2 (configuration not stated)	Tau fibril ThT 32µM, RORgamma inh inconclusive, Tau fluor cs inconclusive, Tau fibril FP inconclusive
O=C(NC(c1ccccc1)c1cc(Cl)c2cccnc2c1O)c1cccnc1 (configuration not stated)	VP16 counter 0.79µM, RORgamma inh 0.63µM
COc1ccc(-c2noc(-c3cccnc3NCc3ccco3)n2)cc1	none (no result: VP16 counter, RORgamma inh)
